The record followed here is PubChem BioAssay.

Activity calls are given as the source filed them.

For test [1], the system named is Human papillomavirus type 1a protein E7 (residues 44-93). Put plainly: HPV1a E7 fragment binders on microarrays, primary screen, biochemical, small-molecule microarray, residues 44-93, 635 nm fluorescence (AID 1108).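 Also: E7 fragment applied at 1 µg/mL in TBST for 1 h at 4 C; score combines spot fluorescence with its signal to noise ratio.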 Conditions: small-molecule microarray binding, fluorescence 635 nm; higher = more signal.
The nature of test [2]: modulators of HCV replicon luciferase signal, primary screen, HCV replication inhibitor project, Huh7 cells, luciferase reporter (AID 1109).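 Also: huh7 hepatoma cells harbouring a luciferase neomycin HCV replicon reporter; luciferase luminescence as measure of HCV replicon replication; test concentration not given here.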 The note with it: 48 h, higher = more signal.
For test [3], the target named is Left-right determination factor 2 (Homo sapiens) (UniProt O00292). Put plainly: LEFTY2 binders on small-molecule microarrays, primary screen, biochemical, small-molecule microarray, 635 nm fluorescence scan (AID 1110). The note with it: LEFTY2 binding, higher = more signal.
Sequence of Left-right determination factor 2 (Homo sapiens) (O00292 whole entry, looked up): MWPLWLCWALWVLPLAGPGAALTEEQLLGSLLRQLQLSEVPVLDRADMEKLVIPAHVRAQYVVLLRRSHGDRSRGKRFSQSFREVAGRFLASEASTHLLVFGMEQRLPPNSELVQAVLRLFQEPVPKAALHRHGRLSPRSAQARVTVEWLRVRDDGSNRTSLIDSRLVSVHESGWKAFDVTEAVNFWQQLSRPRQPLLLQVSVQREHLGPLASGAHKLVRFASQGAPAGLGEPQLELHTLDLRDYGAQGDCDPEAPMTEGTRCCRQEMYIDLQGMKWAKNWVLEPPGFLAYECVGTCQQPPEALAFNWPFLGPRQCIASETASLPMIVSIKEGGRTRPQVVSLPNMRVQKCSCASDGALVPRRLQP
Test [4] has as its target Calmodulin-1 (Homo sapiens) (UniProt P0DP23). Description: CALM1 binders on microarrays, EGTA buffer, profiling panel, biochemical, small-molecule microarray, Cy5-labelled CALM1 (AID 1111).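 Also: labelled calmodulin applied in Tris saline Tween buffer holding calcium plus EGTA and DTT.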 The note with it: Cy5-CALM1 binding fluorescence, higher = more signal.
Test [5] shares this target. Put plainly: calcium-bound CALM1 binders on microarrays, profiling panel, artefact control for SMM control-protein annotation, biochemical, small-molecule microarray, Cy5-labelled CALM1, plus calcium (AID 1112).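 Also: score merges spot fluorescence with signal to noise from triplicate slides.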 The note with it: Cy5-CALM1 binding fluorescence, higher = more signal.
The nature of test [6]: small-molecule microarray binders of probe aWnt5a, primary screen, biochemical, biotinylated probe, 635/667 nm fluorescence (AID 1113).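 Also: score merges 667 nm fluorescence intensity with signal-to-noise per printed feature.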 The note with it: higher = more signal.
Test [7] in a line: small-molecule microarray binders of probe aShh, primary screen, biochemical, biotinylated probe, 635/667 nm fluorescence (AID 1114).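 Also: probe is biotin-labelled aShh protein from a stem cell growth factor screen; measures binding of labelled protein to compounds printed on the slide; score merges feature fluorescence at 667 nm with signal-to-noise.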 The note with it: higher = more signal.
A short description of test [8]: small-molecule microarray binders of probe aNog, primary screen, biochemical, biotinylated probe, 635/667 nm fluorescence (AID 1115).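 Also: probe is biotinylated aNog protein used at 0.15 µg/mL for 1 h at 4 C; z-score combines 667 nm fluorescence of each spot with its signal to noise.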 The note with it: higher = more signal.
The target in test [9] is Torsin-1A-interacting protein 1 (Homo sapiens) (UniProt Q5JTV8). Put plainly: LAP1 binders from COS7 cell lysate, primary screen, small-molecule microarray, 635/667 nm fluorescence (AID 1116). The note with it: COS7-hLAP1 lysate binding, 635 nm fluorescence, higher = more signal.
Sequence of Torsin-1A-interacting protein 1 (Homo sapiens) (Q5JTV8 whole entry, looked up): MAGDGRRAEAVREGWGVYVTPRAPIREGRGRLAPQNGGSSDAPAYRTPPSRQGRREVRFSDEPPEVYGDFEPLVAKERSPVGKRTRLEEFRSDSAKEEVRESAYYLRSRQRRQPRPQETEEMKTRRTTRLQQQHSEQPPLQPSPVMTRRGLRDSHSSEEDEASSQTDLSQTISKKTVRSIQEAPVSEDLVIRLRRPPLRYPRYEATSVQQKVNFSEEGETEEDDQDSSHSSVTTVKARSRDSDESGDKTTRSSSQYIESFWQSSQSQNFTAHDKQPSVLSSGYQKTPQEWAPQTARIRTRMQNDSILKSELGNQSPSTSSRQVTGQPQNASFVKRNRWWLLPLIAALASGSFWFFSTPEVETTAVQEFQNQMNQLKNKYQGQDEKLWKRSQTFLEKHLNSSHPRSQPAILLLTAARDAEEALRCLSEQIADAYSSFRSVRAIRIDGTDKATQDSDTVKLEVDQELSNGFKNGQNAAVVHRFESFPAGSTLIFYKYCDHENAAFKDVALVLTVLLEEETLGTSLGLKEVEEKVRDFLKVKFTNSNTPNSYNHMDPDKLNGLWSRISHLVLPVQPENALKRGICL
For test [10], the target named is Alpha-bungarotoxin (Bungarus multicinctus) (UniProt P60615). Description: alpha-bungarotoxin binders on microarray, profiling panel, artefact control for SMM control protein annotation, biochemical, small-molecule microarray, Alexa647 label, 635/667 nm fluorescence (AID 1117). Conditions: alpha-BTX-A647 binding fluorescence, higher = more signal.
Sequence of Alpha-bungarotoxin (Bungarus multicinctus) (P60615 whole entry, looked up): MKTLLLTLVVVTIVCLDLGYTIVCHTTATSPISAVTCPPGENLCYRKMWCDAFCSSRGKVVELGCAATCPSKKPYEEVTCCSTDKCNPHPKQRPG
For the next test, the target named is Albumin (Bos taurus) (UniProt P02769). Put plainly: bovine serum albumin binders on microarray, profiling panel, artefact control for SMM control protein annotation, biochemical, small-molecule microarray, Alexa647 label, 635/667 nm fluorescence (AID 1118).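 Also: score merges 667 nm emission intensity and signal-to-noise per printed compound spot.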 Conditions: BSA-A647 binding, fluorescence 635 nm, higher = more signal.
Sequence of Albumin (Bos taurus) (P02769 whole entry, looked up): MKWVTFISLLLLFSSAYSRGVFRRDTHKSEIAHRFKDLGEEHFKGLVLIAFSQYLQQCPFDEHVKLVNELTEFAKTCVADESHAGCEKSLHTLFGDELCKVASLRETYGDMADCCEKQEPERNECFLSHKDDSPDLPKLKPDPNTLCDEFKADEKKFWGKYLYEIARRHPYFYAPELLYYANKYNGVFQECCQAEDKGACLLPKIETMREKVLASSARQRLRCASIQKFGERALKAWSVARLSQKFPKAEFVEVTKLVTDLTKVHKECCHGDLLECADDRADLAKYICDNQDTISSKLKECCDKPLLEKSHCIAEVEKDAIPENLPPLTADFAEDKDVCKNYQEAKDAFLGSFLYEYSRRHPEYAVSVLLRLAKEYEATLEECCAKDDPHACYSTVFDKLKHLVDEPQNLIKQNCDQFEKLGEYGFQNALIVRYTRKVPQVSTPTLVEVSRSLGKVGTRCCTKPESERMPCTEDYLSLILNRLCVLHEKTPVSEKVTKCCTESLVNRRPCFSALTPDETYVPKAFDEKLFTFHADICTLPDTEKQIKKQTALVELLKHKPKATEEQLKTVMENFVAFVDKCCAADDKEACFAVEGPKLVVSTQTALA
Test [11] is described as follows: small-molecule microarray binders of probe aXIP, primary screen, biochemical, NeuroSMM set, 635/667 nm fluorescence (AID 1119).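 Also: probe is the protein aXip251-270 applied at 1 µg/mL to compound-printed slides; binding of probe to printed compounds measured as 667 nm fluorescence plus signal to noise.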 The note with it: higher = more signal, called active from +8 up or from −8 down.
The nature of test [12]: small-molecule binders of probe aNOTCH3, primary screen, biochemical, small-molecule microarray, 635/667 nm fluorescence (AID 1120).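 Also: probe is a biotin-tagged antibody raised against NOTCH3 rather than NOTCH3 protein; score merges spot fluorescence near 667 nm with spot signal to noise.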 Conditions: higher = more signal.
Test [13] can be described thus: small-molecule binders of probe aNOTCH2, primary screen, biochemical, small-molecule microarray, 635/667 nm fluorescence (AID 1121).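 Also: score merges feature fluorescence read at 667 nm with its signal to noise.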 Conditions: higher = more signal.
Test [14] addresses Carbonic anhydrase 2 (Homo sapiens) (UniProt P00918). Put plainly: CAII small-molecule binders, profiling panel, biochemical, small-molecule microarray, Alexa647-labelled CAII (AID 1122). Conditions: CAII-A647 binding fluorescence, higher = more signal.
Test [15] in a line: COS7 lysate on small-molecule microarray, probe aHis, 635 nm (AID 1123).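 Also: z-score combines 667nm fluorescence intensity with signal-to-noise per printed compound spot.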 Conditions: COS7 cell lysate, fluorescence, higher = more signal.
A short description of test [16]: compound binding in COS7 lysate, probe aLAP1, primary screen, cell lysate, small-molecule microarray (AID 1124).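 Also: lysate comes from COS7 cells expressing LAP1 and is applied at 0.3 µg/mL; score merges spot fluorescence near 667 nm with signal-to-noise over triplicate slides.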 Conditions: probe aLAP1, fluorescence, higher = more signal.
A further test concerns Sam68 (KHDRBS1). Description: Sam68 small-molecule binders, primary screen, biochemical, small-molecule microarray, 635 nm fluorescence (AID 1125).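 Also: score merges 667 nm channel intensity with signal to noise over triplicate slides.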 Conditions: small-molecule microarray binding, higher = more signal.
Test [17] has as its system Chordin-like protein 2 (CHRDL2). Description: CHRDL2 small-molecule binders, primary screen, biochemical, small-molecule microarray, 635 nm fluorescence (AID 1126).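 Also: printed compound slides probed with Chrdl2 protein at 4 µg/mL for 1 h at 4 C; score merges 667 nm emission intensity with signal to noise over three replicate slides.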 The note with it: small-molecule microarray binding, fluorescence 635 nm; higher = more signal.
Test [18] addresses Concanavalin-A (Canavalia ensiformis) (UniProt P02866). Description: ConA small-molecule binders, primary screen, artefact control for SMM control protein annotation, biochemical, small-molecule microarray, Alexa647 label, 635 nm (AID 1127).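 Also: z combines 667 nm emission intensity with signal-to-noise across three replicate slides.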 The note with it: ConA-A647 binding fluorescence, higher = more signal.

Sequence of Concanavalin-A (Canavalia ensiformis) (P02866 whole entry, looked up): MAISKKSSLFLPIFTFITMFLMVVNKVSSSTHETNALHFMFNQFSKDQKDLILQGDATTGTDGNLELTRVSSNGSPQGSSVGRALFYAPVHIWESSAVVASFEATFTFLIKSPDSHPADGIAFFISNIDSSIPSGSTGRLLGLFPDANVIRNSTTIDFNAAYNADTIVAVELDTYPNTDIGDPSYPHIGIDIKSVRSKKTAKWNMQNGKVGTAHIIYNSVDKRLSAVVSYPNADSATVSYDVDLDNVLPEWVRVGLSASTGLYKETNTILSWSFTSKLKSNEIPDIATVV

Regarding `CCCCC(=C=CC[C@H](O)c1ccc(OCCO)cc1)C[C@H](O)COCc1ccccc1`, the composite z-score in test [1] is 0.383; in [3], -0.233; in [4], -0.567; in [5], -0.377; in test [6], -0.0685; in test [7], 0.14. Also, the composite z-score is -0.0168 in test [8]; 0.941 in test [9]; 0.134 in test [10]; -0.276 with Albumin (Bos taurus); -0.163 in [12]; -0.164 in [13]. Besides, the composite z-score is 0.7 in test [14]; 1.19 in test [15]; 0.271 in test [16]; 0.549 in the test with Sam68 (KHDRBS1); -0.371 in test [17]; -0.434 in test [18]. In addition, the z-score in test [2] is -1.77. Besides, in [11], the composite Z-score is 0.154 (inactive).

On to `COc1ccc(NC(=O)O[C@H]2[C@@H]3OC(=O)[C@H](Cc4cccc(Br)c4)C/C=C/C[C@@H](Cc4cccc(Br)c4)C(=O)O[C@H]3[C@@H](OC)O[C@@H]2CO)cc1`, for which the composite z-score in [1] is 0.277; in test [3], 0.601; in test [4], 0.492; in test [5], -0.062; in [6] it was -0.027; in test [7], 0.235. Also, the composite z-score was found to be 0.325 in test [8]; 0.882 in test [9]; 0.526 in test [10]; 0.259 with Albumin (Bos taurus); 0.111 in test [12]; 0.683 in test [13]. Besides, the composite z-score in [14] turned out to be 0.507; in [15], 0.84; in test [16], 0.782; in the test with Sam68 (KHDRBS1), 0.355; in test [17] it was 0.145; in test [18], 0.173. The molecule also gave a z-score in test [2] of 0.714. In test [11], the composite Z-score is 0.878 (inactive).

Turning to `CC(C)=CCCC(C)=CC(O)C1C=CC2C(=O)N(c3ccccc3)C(=O)C2N1Nc1ccccc1F` (stereo not given), the composite z-score was 0.961 in test [1]; -0.0742 in test [3]; 1.67 in test [4]; -0.132 in test [5]; -0.171 in test [6]; -0.414 in test [7]. The composite z-score in test [8] was -0.196; in test [9] it was 2.19; in [10] it was 0.529; with Albumin (Bos taurus) it was 0.846; in test [12] it was 0.0258; in test [13], -0.186. Besides, the composite z-score is 0.662 in [14]; 1.3 in test [15]; 0.561 in [16]; 1.13 in the test with Sam68 (KHDRBS1); -0.308 in test [17]; 1.14 in test [18]. For the same molecule, in [2], the z-score is -1.43. The composite Z-score in test [11] was 0.0502 (inactive).

With `COc1ccc([Si](C)(C)[C@@H]2[C@@H](CCn3cc([C@H](O)c4ccccc4)nn3)O[C@]3(C(=O)N(Cc4cccc(N5C(=O)c6cccc7cccc5c67)c4)c4ccccc43)[C@H]2C)cc1`, the composite z-score was 1.04 in test [1]; -1.54 in test [3]; 0.114 in test [4]; 0.364 in [5]; -0.232 in test [6]; -0.221 in test [7]. Further, the composite z-score was 0.262 in test [8]; -0.364 in test [9]; 0.0544 in [10]; 0.371 with Albumin (Bos taurus); -0.157 in test [12]; -0.155 in test [13]. For the same molecule, the composite z-score in [14] was 0.405; in test [15], 0.992; in test [16], -0.64; in the test with Sam68 (KHDRBS1) it was 0.173; in [17] it was -1.09; in test [18], 0.234. In addition, the z-score in test [2] was -2.89. In test [11], the composite Z-score was 0.0425 (inactive).

With `Cc1ccccc1C(O)C1C=CC2C(=O)N(c3ccccc3)C(=O)C2N1Nc1ccc([N+](=O)[O-])cc1` (stereo not given), the composite z-score in test [1] was 1.42; in [3], 0.174; in [4], 1.05; in test [5], 0.656; in [6] it was -0.012; in test [7], 0.0684. For the same molecule, the composite z-score was 1.63 in test [8]; 2.03 in test [9]; 0.625 in test [10]; 0.84 in the test with Albumin (Bos taurus); 0.116 in test [12]; -0.0796 in test [13]. Further, the composite z-score in test [14] is 0.684; in test [15], 2.73; in test [16] it was 1.03; in the test on Sam68 (KHDRBS1), 1.3; in [17], -0.051; in test [18], 1.14. Besides, the z-score in test [2] is -0.598. In test [11], the composite Z-score was 1.19 (inactive).
